In the supplement of paper PMC10338343:
± gives the standard deviation.

What was measured:
[1] = system: MILI (PIWIL2) piRISC loaded with L1MC piRNA (26 nt); assay: pre-steady-state target cleavage rate (min^-1); guide: L1MC piRNA 5'p-UAACUAAAUACUAUGCAAGCUGUAGG; higher = faster piRNA-guided slicing of the target;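 also: 1 nM active piRISC with 0.1 nM target library at 33 °C single turnover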
In short: (§1)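 Active affinity-purified piRISC carrying one synthetic guide (1 nM) was mixed with a transcribed, DNA-blocked target RNA library […] in HEPES–potassium acetate buffer at 33 °C for 0–8 or 0–960 min, with or without 500 nM GTSF1 partner protein. Uncleaved targets were then sequenced and normalised to depth and to weakly complementary targets. Three trials were pooled, and k3 was capped at 0.0001 min^-1. A burst-and-steady-state fit was applied to obtain the pre-steady-state cleavage rate.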

[2] = system: EfPiwi piRISC loaded with L1MC piRNA (26 nt); assay: pre-steady-state target cleavage rate (min^-1); auxiliary factor: 500 nM Ephydatia muelleri Gtsf1; guide: L1MC piRNA 5'p-UAACUAAAUACUAUGCAAGCUGUAGG; MIWI and MILI are mouse PIWI proteins and EfPiwi is from a freshwater sponge; tags in brackets are library labels; higher = faster piRNA-guided slicing of the target
In short: as §1

[3] = auxiliary factor: 500 nM mouse GTSF1
[4] = auxiliary factor: none (no GTSF1)

Sequence | pre-steady-state target cleavage rate [1, 3] | pre-steady-state target cleavage rate [1, 4] | pre-steady-state target cleavage rate [2]
UCCUCCUACAGCUUGGAUAGUAUUUAGUUA | 0.294 ± 0.017 | 0.0109 ± 0.003 | 0.057 ± 0.012
UCCUGGUACAGCUUCAUAGUAUUUAGUUA | 0.209 ± 0.027 | 0.00866 ± 0.0031 | 0.0159 ± 0.0055
UCCUGCUACAGCUUGCAUAGUGAUUUAGUUA | 0.0204 ± 0.0094 | 0.00369 ± 0.0028 | 0.00289 ± 0.0028
UCCUGGAUGAGCUUGCGUAGUAUUUAGUUA | 0.119 ± 0.016 | 0.0108 ± 0.0025 | 0.00425 ± 0.0038
UCCUGGAACAGCUUGCAAUGUAUUUAGUUA | 0.0726 ± 0.0083 | 0.00437 ± 0.002 | 0.00454 ± 0.0035
UCCUGGAUGAGCAUGCAAAGUAUUUAGUUA | 0.056 ± 0.011 | 0.00571 ± 0.002 | 0.00414 ± 0.0036
UCCUGCUACAGCUUGGUUAGUAUUUAGUUA | 0.262 ± 0.015 | 0.0061 ± 0.002 | 0.0105 ± 0.0033
UCCUGGAACAGCUUCCUUAGUAUUUAGUUA | 0.214 ± 0.018 | 0.00562 ± 0.002 | 0.00362 ± 0.002
UCCUGGAUCAGCUUCAUAGUAUUUAGUUA | 0.235 ± 0.012 | 0.00548 ± 0.0028 | 0.00789 ± 0.0033
UCCUGGAUGAGCUUGCAUACUAUUUAGUUA | 0.0499 ± 0.0093 | 0.00321 ± 0.0018 | 0.00682 ± 0.0019
UCCUGGUACAGCGUUGCAUAGUAUUUAGUUA | 0.196 ± 0.027 | 0.0109 ± 0.0053 | 0.00749 ± 0.0028
UCCUGCUACUGCUUGCAAAGUAUUUAGUUA | 0.0928 ± 0.013 | 0.00523 ± 0.0021 | 0.00588 ± 0.0023
UCCUCCUACAGCUUGCAUAGUAUCUAGUUA | 0.176 ± 0.02 | 0.00564 ± 0.0022 | 0.00718 ± 0.0032
UCCUGCUAGAGCUUGCAUAGUAAUUAGUUA | 0.19 ± 0.02 | 0.00448 ± 0.0023 | 0.00471 ± 0.0019
UCCUGCUUCAGCUAGCAUAGUAUUUAGUUA | 0.322 ± 0.02 | 0.00715 ± 0.0018 | 0.0566 ± 0.015
UCCUCCUACAGCUUGCAUGGUAUUUAGUUA | 0.413 ± 0.019 | 0.00982 ± 0.003 | 0.0681 ± 0.02
UCCUGGAUGUCCUUGCAUAGUGUUUAGUUA | 0.0572 ± 0.012 | 0.00445 ± 0.0025 | 0.00951 ± 0.0035
UCCUCCUACAGCAAGCAUAGUAUUUAGUUA | 0.281 ± 0.014 | 0.00806 ± 0.0019 | 0.0493 ± 0.018
UCCUCCUAAGCUUGCAUAGUAUUUAGUUA | 0.23 ± 0.015 | 0.00512 ± 0.002 | 0.0155 ± 0.0059

Sequence | pre-steady-state target cleavage rate [1, 3] | pre-steady-state target cleavage rate [1, 4] | pre-steady-state target cleavage rate [2]
UCCUGCUACUCGUUGCAUAGUAUUUAGUUA | 0.242 ± 0.014 | 0.0082 ± 0.0022 | 0.00936 ± 0.0038
UCCUGCUACAGCUUGCAUUGUAAUUAGUUA | 0.201 ± 0.024 | 0.00494 ± 0.0018 | 0.00519 ± 0.0025
UCCUGCUACAGCUUGCAUAGUAUUUAGUGA | 0.193 ± 0.033 | 0.00299 ± 0.0027 | 0.00567 ± 0.0019
UCCUGGUACAGCUUGACAUAGUAUUUAGUUA | 0.231 ± 0.025 | 0.00764 ± 0.0035 | 0.0102 ± 0.003
UCCUCCUACAGCUUGCAUAGUAUUUAGUUA [g2:g26:cont:t1A] | 0.344 ± 0.02 | 0.0103 ± 0.003 | 0.121 ± 0.034
UCCUGGAACACCUUGCUUAGUAUUUAGUUA | 0.155 ± 0.028 | 0.00581 ± 0.0019 | 0.0036 ± 0.0033
UCCUCCUACAGCUAGCAUAGUAUAUAGUUA | 0.192 ± 0.03 | 0.00339 ± 0.0026 | 0.00495 ± 0.0026
UCCUCCUACACGAUGCAUAGUAUUUAGUAA | 0.194 ± 0.026 | 0.00362 ± 0.0022 | 0.00453 ± 0.0027
UCCUGCUACACCUUGGAUAGUAUUUAGUUA | 0.122 ± 0.021 | 0.00552 ± 0.0022 | 0.00538 ± 0.0021
UCCUGGAUGAGCUUGCAUAGUAUUUUGUUA | 0.204 ± 0.04 | 0.00454 ± 0.0024 | 0.00491 ± 0.0017
UCCUCCUACAGCUUGCUUAGUAUAUAGUUA | 0.271 ± 0.024 | 0.00356 ± 0.0021 | 0.0127 ± 0.0069
UCCUGGAUCACCUUGGAUAGUAUUUAGUUA | 0.173 ± 0.02 | 0.00563 ± 0.0021 | 0.00371 ± 0.0037
UCCUGGAUCAGCUAGCUUAGUAUUUAGUUA | 0.214 ± 0.018 | 0.00868 ± 0.002 | 0.00676 ± 0.0036
UCCUGGUACAGCUUGCAUAGUAUUUGGUUA | 0.205 ± 0.033 | 0.0142 ± 0.0043 | 0.00525 ± 0.002
UCCUCCUACAGACUUGCAUAGUAUUUAGUUA | 0.253 ± 0.02 | 0.00669 ± 0.0021 | 0.017 ± 0.006
UCCUGGAUGUGGUUGCAUAGUUUUUAGUUA | 0.0125 ± 0.0086 | 0.00954 ± 0.0033 | 0.00827 ± 0.0052
UCCUGGAACUAGCUUGCAUAGUAUUUAGUUA | 0.132 ± 0.021 | 0.00841 ± 0.0027 | 0.0126 ± 0.0045
UCCUCCUUCACCUUGCAUAGUAUUUAGUUA | 0.212 ± 0.028 | 0.00635 ± 0.0025 | 0.0605 ± 0.021
UCCUGGAUCACCUUGCAUAGUAUUUAGUUA | 0.234 ± 0.023 | 0.00706 ± 0.0023 | 0.018 ± 0.0063

Sequence | pre-steady-state target cleavage rate [1, 3] | pre-steady-state target cleavage rate [1, 4] | pre-steady-state target cleavage rate [2]
UCCUCCUAGAGCUUGCAUUGUAUUUAGUUA | 0.213 ± 0.012 | 0.00709 ± 0.0021 | 0.018 ± 0.0048
UCCUGGAUGUGGUUGCAUAGUAAUUAGUUA | 0.162 ± 0.034 | 0.00751 ± 0.0032 | 0.00754 ± 0.0039
UCCUGGAAGAGCUUGCAUAGUAUUUAGAUA | 0.182 ± 0.034 | 0.00463 ± 0.0025 | 0.00519 ± 0.0023
UCCUGGAAGAGCUUGCAUACUAUUUAGUUA | 0.0778 ± 0.014 | 0.00312 ± 0.0024 | 0.00438 ± 0.0026
UCCUGGAUCAGCUUGCAUAGUAUGUAGUUA | 0.202 ± 0.018 | 0.00457 ± 0.0024 | 0.0171 ± 0.0042
UCCUGGAUGAGCUUGCAUAGUAUUUAGAUA | 0.135 ± 0.031 | 0.00291 ± 0.0024 | 0.00326 ± 0.0019
UCCUGGUAGAGCUUGCAUAGUUUUUAGUUA | 0.0231 ± 0.005 | 0.00498 ± 0.0023 | 0.0049 ± 0.0026
UCCUGGAACAGAUUGCAUAGUAUUUAGUUA | 0.284 ± 0.012 | 0.0113 ± 0.0023 | 0.0572 ± 0.014
UCCUGCAUGAGCUUGCAUAGUAUUUAGUUA | 0.265 ± 0.019 | 0.01 ± 0.0025 | 0.0163 ± 0.0047
UCCUCCUUCAGCUUGCAUAGUAUUUAGAUA | 0.157 ± 0.022 | 0.00242 ± 0.0024 | 0.00476 ± 0.0027
UCCUGGCACAGCUUGCAUAGUAUUUAGUUA | 0.289 ± 0.053 | 0.0117 ± 0.0049 | 0.0252 ± 0.0092
UCCUGCUACAGCUUGGAUAGUUUUUAGUUA | 0.0668 ± 0.012 | 0.00289 ± 0.0027 | 0.0172 ± 0.0039
UCCUGGAUCAGCUUGCAUAGUAUUUAGUUC [g2:g22:cont:t1C] | 0.235 ± 0.016 | 0.00817 ± 0.0026 | 0.0501 ± 0.011
UCCUGGAUGUCGUAGCAUAGUAUUUAGUUA | 0.0554 ± 0.011 | 0.00344 ± 0.0024 | 0.00385 ± 0.0025
UCCUGGAUGACCUUGCAUAGUAUUUAGUUA | 0.177 ± 0.023 | 0.0057 ± 0.0024 | 0.0113 ± 0.0049
UCCUGCUACACGAUGCAUAGUAUUUAGUAA | 0.257 ± 0.032 | 0.00703 ± 0.0026 | 0.00352 ± 0.0024
UCCUGCUUCAGCUUGCAUAGUAUUUACUUA | 0.116 ± 0.021 | 0.00294 ± 0.0023 | 0.00411 ± 0.0037
UCCUCCUACUCCUUGCAUAGUAUUUAGUUA | 0.261 ± 0.021 | 0.0087 ± 0.0018 | 0.165 ± 0.046
UCCUGCUUGAGCUUGCAUAGUAUUUAGUAA | 0.172 ± 0.021 | 0.00365 ± 0.0027 | 0.00772 ± 0.0023
